Compound activity (PubChem BioAssay)
This is a sample that favours compounds with a hit; in the whole collection about 18% have one here.
DT40 TDP1 no CPT: qHTS for Inhibitors of human tyrosyl-DNA phosphodiesterase 1 (TDP1): qHTS in cells in absence of CPT; Potency, µM (top dose mostly 46.2 µM), hits mostly inhibitors; AID 686978, 2013; DT40 Tdp1-/- hTDP1 cells, no CPT, ATP luminescence, 48 h; hit rate 15% among 420,000; also: nearly all actives have a fitted effect of over 55% in size
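Growth kinetics read by CellTiter-Glo luminescence after ≥48 hr at 37 °C. Cells: DT40 Tdp1-/- stably carrying human TDP1, 400 per well, compound exposure in the absence of CPT (DMSO vehicle).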
VDR inhibitor: inhibitors of human vitamin D receptor; VDR-SRC2-3 peptide fluorescence polarization, 2 h; Potency, µM, most hits filed as inhibitors; hit rate 0.93% among 400,000
Target sequence (P11473 whole entry, looked up): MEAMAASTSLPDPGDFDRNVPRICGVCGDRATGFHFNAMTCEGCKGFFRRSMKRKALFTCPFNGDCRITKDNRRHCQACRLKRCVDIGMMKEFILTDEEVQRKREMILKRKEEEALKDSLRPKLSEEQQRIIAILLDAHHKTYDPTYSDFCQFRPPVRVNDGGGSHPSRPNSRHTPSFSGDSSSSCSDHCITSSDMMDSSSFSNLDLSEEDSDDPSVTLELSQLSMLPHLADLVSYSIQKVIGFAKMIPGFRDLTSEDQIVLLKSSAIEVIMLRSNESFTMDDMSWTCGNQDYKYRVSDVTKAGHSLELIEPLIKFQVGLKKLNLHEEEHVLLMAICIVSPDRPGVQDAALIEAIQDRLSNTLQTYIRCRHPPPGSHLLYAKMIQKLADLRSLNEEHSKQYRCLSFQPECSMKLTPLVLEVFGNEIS
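Signal is fluorescence polarization, reporting how far test compounds block the interaction of VDR with the SRC2-3 coregulator peptide after a 2 h room-temperature incubation.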
TDP1 block: inhibitors of human tyrosyl-DNA phosphodiesterase TDP1. Q9NUW8. recombinant TDP1, AlphaScreen DNA substrate cleavage. Potency, µM (highest dose often 130 µM), most hits filed as inhibitors. hit rate 0.28% among 350,000. AID 485290; also: nearly all actives have a fitted effect of over 40% in size
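Recombinant human Tdp1 (E. coli-expressed, 1 nM final) preincubated with compounds 15 min at room temperature, then 5'-biotin/3'-phosphotyrosine-FITC DNA substrate (15 nM final) added for 5 min. AlphaScreen beads (10 ug/ml final) added 10 min; cleavage lowers signal.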
PLK1 PBD inh: blocks phosphopeptide binding to human PLK1 polo-box domain. Plk1 PBD binding of FITC phosphopeptide, fluorescence polarization. hit rate 2.8% among 360,000. P53350. AID 720504. Potency, µM, most hits filed as inhibitors; also: series mostly up to about 57 µM; nearly all actives have a fitted effect of over 65% in size
TDP1 cell CPT: DT40-hTDP1 cell growth loss with CPT | chicken DT40 Tdp1-/-;hTDP1 cells + 20 nM CPT, ATP luminescence, 48 h | Potency, µM (top dose mostly 46.2 µM), most hits filed as inhibitors | hit rate 12% among 420,000; also: nearly all actives have a fitted effect of over 55% in size
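Chicken DT40 Tdp1-/- cells complemented with human TDP1, 400 cells/well, exposed to compounds plus 20 nM camptothecin for at least 48 h at 37 C; viability read as ATP content by CellTiter-Glo luminescence.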
GCN5L2 inh: GCN5L2 (KAT2A) acetyltransferase inhibition; GCN5L2 HAT assay, ThioGlo1 CoA-SH fluorescence; Potency, µM (titrated, usually from 58.9 µM), actives largely listed as inhibitors; AID 504327; hit rate 0.21% among 390,000; Q92830
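GCN5L2 (20nM final) in 50mM HEPES, 0.1mM EDTA pH 7.5, 0.01% Tween-20 was preincubated 15 min at room temperature with compound, then given ThioGlo1 (50uM), H3(1-25) peptide (75uM) and acetyl-CoA (70uM); CoA-thiol fluorescence (Ex340/Em540) was read at 0 and 20 min.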
Hits are given with their value; i = inactive; ? = inconclusive; nt = not tested or not shown; [ ] = dose if it differs, or a comment. Calls follow the shape of the dose curve; as a rule, active = well fitted curve in the direction sought with a large enough effect; inconclusive = small, poorly fitted or top-dose-only effect, or another doubt; inactive = no such curve, though single readings can be large; an effect the other way counts as inactive or inconclusive.

SMILES | DT40 TDP1 no CPT | VDR inhibitor | TDP1 block | PLK1 PBD inh | TDP1 cell CPT | GCN5L2 inh
O=C(Cn1cnc2ccccc21)Nc1ccc(SC(F)F)cc1 | 2.3µM | i | i | i | 21µM | i
O=C(/C=C/c1ccc(-c2ccccc2[N+](=O)[O-])o1)c1ccc(Br)cc1 | 16µM | i | i | i | ? | i
COCC(=O)Nc1cc(C(=O)N2CC3CC4CC(C3)CC2C4)c2c(c1)nc(-c1ccncc1)n2C | ? | nt | nt | nt | i[9.04 µM] | nt
CC(=O)N(C)c1ccc(NC(=O)c2ccc([N+](=O)[O-])cc2Cl)cc1 | i | i | i | i | i | i
COc1cc(C(=O)N2CCN(c3cccc(C)c3C)CC2)cc(OC)c1OC | 0.82µM | i | i | i | 0.82µM | i
Cc1ccc2cc3cc(C(=O)N4CCN(c5cccc(C(F)(F)F)c5)CC4)sc3nc2c1 | i | i | i[12.3 µM] | nt | i | i
CC1=Nc2cc(C(=O)N3CCCC3)ccc2Sc2ccc(C)cc21 | ? | i | i | i | i | i
CCCCN(CC)C(=O)c1ccc2c(c1)NC(=O)c1ccccc1S2 | i | i | i | nt | i | i
Cc1ccccc1OCCCCn1c(CCNC(=O)C(C)(C)C)nc2ccccc21 | 8.2µM | i | i | nt | 13µM | i
COc1ccc(CN2CCN(C(C)=O)CC2)cc1OC1CCN(C(=O)c2ccc3ccccc3n2)CC1 | i | nt | nt | nt | i[9.04 µM] | nt
COCC1CCCCN1C(=O)C1CCN(c2nc(-c3ccccc3)nc3c2CCC3)CC1 (stereo unspecified) | 15µM | i | i | i | 18µM | i
CCc1ccccc1N1CC(c2nnc(NC(=O)c3ccco3)s2)CC1=O (stereo unspecified) | i | i | i | nt | i | i
O=c1c(-c2cc3ccccc3o2)[n+]([O-])c2ccccc2n1OCc1ccccn1 | 15µM | i | i | ? | ? | i
CCC(C(=O)NCc1ccccc1)n1nc(C)c2sc3ccccc3c2c1=O (stereo unspecified) | ? | i | i | nt | ? | i
COc1ccccc1CNC(=O)CCCn1c(=O)c2cccn2c2ccccc21 | 29µM | i | i | nt | ? | i
Cc1ccc(S(=O)(=O)CCC(=O)NCCN2C(=O)S/C(=C/c3ccc(F)cc3)C2=O)cc1 | 18.4µM | i | i | i | 23.1µM | i
O=C(NCCn1cc(SCc2ccc(F)cc2)c2ccccc21)c1ccccc1F | 16µM | i | i | i | ? | i
CCOc1ncccc1C(=O)N1CCN(C(c2ccccc2)c2ccccc2)CC1 | 13µM | i | i | ? | 13µM | i
CC(=O)N1CCN(C(=O)CCc2nc3ccccc3c(=O)[nH]2)CC1 | i | i | i | i | ? | i
Cc1ccc(S(=O)(=O)N2CCCCCC2)cc1[N+](=O)[O-] | 10µM | i | i | i | ? | i
O=C(CCCl)Nc1cccc2cccnc12 | nt | i | i | nt | nt | nt
Oc1cccc(Nc2c3ccccc3nc3ccccc23)c1 | 1.8µM | i | nt | i | 1.2µM | i
O=C(CC1(O)C(=O)N(CCc2ccccc2)c2ccc(Br)cc21)c1ccccc1O (stereo unspecified) | 5.8µM | ? | nt | nt | 5.2µM | i
O=C(NCCc1csc(-c2cccnc2)n1)c1ccc(Cl)cc1 | ? | i | nt | i | i | i
CCOC(=O)c1ccc(NC(=O)COC(=O)c2cccc(Oc3ccccc3)c2)cc1 | i | i | i | i | i | i
COc1ccc(NC(=O)c2nc[nH]c2C(=O)N(C)Cc2ccccc2)cc1 | ? | i | i | i | 23.1µM | i
CCc1ccccc1-n1nnnc1SCC(=O)Nc1ccc(N2CCN(C)CC2)cc1 | ? | i | i | i | ? | i
COc1ccccc1-c1cnc(C(O)c2cccc(CN3CCCCC3)c2)[nH]1 (stereo unspecified) | i | nt | nt | i | i | nt
